Key:
Test in all cases: log2 ratio of Biotin-Ahx-Ub-VS probe labelling (fragment/DMSO); higher = less target engagement (more negative = stronger competition), active = hit call of the paper (q ≤ 0.05, log2 ratio ≤ -1)
Details in all cases: compound concentration: 200 uM; treatment time: 3 h
[1] = target: USP34 (UniProt Q70CQ2)
Summary of the method: (§1)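 Each value is an average log2 ratio of fragment to vehicle, tested by unpaired t-test. The underlying Spectronaut label-free quantities were global-median-normalised, and only proteins with ≥2 unique peptides were included. Triplicate HEK293T lysate samples (495 µg) were exposed to fragment at 200 µM or vehicle for 3 h, then to Biotin-Ahx-Ub-VS at 0.5 µM final for 1 h, before NeutrAvidin enrichment of labelled DUBs, LysC and trypsin digestion, and diaPASEF LC-MS/MS.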

[2] = target: T1, USP36 (UniProt Q9P275)
T1 sequence (whole entry): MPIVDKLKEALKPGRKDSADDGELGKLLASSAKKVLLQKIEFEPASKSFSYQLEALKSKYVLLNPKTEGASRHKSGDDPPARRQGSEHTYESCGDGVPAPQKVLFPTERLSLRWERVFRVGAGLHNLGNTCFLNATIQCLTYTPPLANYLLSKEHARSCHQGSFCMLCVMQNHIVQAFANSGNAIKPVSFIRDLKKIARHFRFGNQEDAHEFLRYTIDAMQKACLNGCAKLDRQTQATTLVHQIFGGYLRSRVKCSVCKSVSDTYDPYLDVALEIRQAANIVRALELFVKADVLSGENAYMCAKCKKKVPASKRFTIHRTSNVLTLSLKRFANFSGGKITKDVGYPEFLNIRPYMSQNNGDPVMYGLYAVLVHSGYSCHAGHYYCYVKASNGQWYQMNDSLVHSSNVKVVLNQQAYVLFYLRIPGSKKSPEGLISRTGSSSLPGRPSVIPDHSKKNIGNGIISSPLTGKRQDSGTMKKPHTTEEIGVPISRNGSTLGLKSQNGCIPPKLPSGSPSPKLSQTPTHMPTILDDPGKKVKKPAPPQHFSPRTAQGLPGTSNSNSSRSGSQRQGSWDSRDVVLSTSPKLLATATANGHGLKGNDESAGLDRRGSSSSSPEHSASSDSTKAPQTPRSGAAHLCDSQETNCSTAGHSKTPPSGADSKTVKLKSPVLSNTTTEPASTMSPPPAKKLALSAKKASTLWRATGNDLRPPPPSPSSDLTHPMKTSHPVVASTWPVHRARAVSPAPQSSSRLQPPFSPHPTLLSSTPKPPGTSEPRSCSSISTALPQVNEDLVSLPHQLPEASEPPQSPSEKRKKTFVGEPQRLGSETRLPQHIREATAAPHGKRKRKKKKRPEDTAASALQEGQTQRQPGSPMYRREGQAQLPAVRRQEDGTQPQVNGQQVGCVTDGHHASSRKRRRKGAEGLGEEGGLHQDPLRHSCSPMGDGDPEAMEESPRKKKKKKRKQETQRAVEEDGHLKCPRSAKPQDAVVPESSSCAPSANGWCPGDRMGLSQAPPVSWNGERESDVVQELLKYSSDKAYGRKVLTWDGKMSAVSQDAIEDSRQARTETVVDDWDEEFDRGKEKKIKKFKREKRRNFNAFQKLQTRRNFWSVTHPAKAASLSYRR
Summary of the method: as §1

[3] = target: T2, USP38 (UniProt Q8NB14)
T2 sequence (whole entry): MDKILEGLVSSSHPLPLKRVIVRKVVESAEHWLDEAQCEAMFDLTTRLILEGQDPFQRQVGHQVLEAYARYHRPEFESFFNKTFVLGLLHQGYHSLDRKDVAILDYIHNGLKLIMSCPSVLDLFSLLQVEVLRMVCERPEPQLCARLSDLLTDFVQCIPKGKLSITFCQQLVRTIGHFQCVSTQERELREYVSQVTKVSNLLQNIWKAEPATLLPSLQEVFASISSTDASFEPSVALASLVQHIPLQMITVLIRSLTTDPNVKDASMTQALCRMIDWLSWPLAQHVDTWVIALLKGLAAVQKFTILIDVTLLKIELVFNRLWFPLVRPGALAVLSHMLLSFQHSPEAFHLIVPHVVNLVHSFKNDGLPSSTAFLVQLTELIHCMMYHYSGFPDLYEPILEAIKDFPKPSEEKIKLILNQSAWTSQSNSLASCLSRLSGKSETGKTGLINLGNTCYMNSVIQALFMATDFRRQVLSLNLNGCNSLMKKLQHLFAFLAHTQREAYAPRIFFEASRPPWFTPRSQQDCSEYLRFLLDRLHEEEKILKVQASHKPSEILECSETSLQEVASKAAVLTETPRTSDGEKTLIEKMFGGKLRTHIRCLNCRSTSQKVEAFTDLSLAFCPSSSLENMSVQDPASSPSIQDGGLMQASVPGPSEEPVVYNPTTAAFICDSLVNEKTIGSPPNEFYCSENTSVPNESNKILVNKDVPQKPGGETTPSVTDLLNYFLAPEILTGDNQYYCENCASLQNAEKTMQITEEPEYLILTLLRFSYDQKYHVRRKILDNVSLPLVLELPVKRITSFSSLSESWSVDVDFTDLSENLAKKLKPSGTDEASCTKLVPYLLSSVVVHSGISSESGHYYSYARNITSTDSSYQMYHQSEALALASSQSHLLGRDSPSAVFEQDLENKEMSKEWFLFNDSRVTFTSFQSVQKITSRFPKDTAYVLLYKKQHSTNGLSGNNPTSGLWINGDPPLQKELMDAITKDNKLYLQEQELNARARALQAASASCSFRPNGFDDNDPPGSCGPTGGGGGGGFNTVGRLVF
Summary of the method: as §1

[4] = target: T3, USP39 (UniProt Q53GS9)
T3 sequence (whole entry): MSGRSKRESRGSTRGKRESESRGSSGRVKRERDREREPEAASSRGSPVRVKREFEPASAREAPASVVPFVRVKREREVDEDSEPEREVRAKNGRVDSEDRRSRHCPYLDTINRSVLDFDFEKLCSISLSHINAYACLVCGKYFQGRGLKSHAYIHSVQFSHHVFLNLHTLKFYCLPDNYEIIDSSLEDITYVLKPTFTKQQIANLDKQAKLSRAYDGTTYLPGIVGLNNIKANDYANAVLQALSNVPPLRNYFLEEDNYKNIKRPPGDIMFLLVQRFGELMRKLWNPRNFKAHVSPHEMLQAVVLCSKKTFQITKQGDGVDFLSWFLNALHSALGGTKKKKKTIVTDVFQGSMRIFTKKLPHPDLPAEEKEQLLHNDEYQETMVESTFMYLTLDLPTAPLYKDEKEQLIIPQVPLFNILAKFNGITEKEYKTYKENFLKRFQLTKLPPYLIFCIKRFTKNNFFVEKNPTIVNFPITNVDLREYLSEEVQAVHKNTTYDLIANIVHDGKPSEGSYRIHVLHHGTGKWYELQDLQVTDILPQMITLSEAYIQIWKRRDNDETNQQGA
Summary of the method: as §1

[5] = target: T4, USP4 (UniProt Q13107)
T4 sequence (whole entry): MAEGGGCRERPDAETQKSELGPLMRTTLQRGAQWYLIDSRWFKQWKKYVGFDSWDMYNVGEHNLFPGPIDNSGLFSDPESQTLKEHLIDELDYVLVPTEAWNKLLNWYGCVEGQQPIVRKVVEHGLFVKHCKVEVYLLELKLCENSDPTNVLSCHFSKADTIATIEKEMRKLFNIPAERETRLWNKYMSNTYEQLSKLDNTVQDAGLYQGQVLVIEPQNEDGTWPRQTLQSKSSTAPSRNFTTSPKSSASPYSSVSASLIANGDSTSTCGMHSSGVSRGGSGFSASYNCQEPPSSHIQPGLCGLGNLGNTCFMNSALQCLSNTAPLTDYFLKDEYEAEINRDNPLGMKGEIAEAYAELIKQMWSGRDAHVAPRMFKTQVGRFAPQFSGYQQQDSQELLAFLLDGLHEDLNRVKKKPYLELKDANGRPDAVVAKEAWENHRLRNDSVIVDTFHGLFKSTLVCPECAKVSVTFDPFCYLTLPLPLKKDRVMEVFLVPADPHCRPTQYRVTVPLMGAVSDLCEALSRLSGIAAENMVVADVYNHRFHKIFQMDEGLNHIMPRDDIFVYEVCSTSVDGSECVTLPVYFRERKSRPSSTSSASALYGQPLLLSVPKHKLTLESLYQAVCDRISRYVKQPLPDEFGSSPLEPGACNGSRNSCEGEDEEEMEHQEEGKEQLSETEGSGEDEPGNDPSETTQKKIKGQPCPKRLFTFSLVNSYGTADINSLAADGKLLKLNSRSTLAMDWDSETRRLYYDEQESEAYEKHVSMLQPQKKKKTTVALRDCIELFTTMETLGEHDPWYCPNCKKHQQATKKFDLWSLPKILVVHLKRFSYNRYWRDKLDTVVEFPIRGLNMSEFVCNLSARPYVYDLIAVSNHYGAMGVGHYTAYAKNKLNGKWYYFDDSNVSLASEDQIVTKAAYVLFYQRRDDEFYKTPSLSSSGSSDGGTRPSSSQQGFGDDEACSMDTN
Summary of the method: as §1

Measured: log2 ratio of Biotin-Ahx-Ub-VS probe labelling

Sequence of USP34 (Q70CQ2 whole entry, the tested form may be a part): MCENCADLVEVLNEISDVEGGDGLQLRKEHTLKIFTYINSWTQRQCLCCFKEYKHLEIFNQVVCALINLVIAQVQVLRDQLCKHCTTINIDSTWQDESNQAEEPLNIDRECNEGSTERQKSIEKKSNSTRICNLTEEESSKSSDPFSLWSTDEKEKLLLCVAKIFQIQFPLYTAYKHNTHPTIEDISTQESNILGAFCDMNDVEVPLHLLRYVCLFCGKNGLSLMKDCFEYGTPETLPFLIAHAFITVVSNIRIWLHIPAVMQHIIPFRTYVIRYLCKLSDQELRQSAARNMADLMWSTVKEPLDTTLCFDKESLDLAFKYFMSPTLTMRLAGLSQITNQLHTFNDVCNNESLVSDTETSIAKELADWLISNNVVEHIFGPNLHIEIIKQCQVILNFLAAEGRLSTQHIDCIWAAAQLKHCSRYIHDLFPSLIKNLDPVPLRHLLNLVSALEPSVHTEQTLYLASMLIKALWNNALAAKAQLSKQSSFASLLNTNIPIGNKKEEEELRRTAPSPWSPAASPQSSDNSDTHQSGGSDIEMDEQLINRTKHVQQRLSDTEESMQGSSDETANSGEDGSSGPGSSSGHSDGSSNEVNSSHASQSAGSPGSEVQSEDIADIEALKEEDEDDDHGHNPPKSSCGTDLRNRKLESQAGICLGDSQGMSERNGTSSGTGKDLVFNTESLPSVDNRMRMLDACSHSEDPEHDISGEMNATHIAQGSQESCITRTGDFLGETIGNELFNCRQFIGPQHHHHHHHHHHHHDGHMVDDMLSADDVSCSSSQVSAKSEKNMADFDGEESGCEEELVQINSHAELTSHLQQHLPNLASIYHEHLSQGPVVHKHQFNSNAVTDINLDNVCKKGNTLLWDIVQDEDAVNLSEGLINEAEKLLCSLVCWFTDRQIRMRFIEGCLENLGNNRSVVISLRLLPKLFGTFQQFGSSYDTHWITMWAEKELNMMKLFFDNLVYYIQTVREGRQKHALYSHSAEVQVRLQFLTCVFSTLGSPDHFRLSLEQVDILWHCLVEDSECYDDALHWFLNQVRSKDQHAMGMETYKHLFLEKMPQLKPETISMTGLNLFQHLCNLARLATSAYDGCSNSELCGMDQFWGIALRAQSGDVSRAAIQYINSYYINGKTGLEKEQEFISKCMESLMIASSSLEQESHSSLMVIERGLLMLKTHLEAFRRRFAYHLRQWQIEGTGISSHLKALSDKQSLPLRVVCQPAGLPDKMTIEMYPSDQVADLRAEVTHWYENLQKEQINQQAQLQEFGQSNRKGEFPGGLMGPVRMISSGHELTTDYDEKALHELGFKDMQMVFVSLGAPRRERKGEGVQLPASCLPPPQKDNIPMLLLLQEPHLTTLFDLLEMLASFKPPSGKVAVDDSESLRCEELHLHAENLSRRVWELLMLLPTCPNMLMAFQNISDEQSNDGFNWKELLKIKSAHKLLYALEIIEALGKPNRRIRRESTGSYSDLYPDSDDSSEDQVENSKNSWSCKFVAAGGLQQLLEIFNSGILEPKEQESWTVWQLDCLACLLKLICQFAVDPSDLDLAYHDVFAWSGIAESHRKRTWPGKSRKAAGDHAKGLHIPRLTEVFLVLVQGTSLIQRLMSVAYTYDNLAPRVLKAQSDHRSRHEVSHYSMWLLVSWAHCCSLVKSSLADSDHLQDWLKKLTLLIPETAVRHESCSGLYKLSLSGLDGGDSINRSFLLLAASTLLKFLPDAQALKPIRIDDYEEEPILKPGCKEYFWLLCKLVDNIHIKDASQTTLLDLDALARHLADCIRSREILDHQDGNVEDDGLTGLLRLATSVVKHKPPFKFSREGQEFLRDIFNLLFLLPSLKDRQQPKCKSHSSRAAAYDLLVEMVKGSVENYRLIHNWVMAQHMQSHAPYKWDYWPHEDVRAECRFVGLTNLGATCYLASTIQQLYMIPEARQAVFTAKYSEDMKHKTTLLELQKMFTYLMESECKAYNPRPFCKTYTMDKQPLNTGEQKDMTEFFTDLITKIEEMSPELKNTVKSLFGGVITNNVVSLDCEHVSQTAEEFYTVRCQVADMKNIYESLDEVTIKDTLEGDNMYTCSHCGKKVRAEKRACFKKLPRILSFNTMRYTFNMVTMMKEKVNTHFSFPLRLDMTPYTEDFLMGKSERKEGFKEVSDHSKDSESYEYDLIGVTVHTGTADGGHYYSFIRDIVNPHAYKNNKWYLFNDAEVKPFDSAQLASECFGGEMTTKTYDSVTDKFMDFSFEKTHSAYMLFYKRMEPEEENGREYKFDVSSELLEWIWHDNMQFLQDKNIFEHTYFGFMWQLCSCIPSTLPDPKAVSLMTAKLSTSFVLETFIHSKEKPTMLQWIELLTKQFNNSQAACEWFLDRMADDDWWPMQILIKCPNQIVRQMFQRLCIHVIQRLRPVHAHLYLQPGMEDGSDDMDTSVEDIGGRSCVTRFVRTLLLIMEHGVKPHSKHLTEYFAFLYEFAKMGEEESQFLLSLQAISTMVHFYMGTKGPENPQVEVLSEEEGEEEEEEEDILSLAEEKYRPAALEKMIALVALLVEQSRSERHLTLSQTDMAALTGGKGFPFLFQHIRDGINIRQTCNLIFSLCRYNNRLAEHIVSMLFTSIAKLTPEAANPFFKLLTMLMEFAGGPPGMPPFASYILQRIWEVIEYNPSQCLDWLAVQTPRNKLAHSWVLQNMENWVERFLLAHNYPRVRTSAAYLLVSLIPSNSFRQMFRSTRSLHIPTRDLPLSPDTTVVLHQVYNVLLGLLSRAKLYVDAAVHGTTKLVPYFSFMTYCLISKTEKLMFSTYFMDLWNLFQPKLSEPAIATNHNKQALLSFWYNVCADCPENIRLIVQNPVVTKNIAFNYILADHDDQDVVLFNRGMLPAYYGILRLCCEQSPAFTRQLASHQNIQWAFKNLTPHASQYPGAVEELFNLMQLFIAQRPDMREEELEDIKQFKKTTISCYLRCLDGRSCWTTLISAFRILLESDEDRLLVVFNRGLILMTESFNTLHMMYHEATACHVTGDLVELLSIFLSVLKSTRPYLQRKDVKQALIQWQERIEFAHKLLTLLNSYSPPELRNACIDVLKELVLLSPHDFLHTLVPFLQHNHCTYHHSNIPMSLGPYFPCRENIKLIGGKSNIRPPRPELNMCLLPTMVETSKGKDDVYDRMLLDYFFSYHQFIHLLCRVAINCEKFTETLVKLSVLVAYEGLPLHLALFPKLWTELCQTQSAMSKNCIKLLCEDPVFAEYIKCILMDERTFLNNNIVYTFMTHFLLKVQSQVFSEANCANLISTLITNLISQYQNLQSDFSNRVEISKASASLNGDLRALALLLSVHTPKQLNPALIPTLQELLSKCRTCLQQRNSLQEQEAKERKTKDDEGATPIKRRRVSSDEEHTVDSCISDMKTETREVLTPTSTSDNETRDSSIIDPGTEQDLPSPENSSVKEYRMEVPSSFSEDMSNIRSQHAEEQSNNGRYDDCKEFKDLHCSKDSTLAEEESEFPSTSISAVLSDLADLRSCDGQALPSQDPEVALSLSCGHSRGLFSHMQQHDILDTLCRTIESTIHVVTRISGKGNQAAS

O=C(CCl)Nc1ccc(F)cc1Cl
inactive: [1] -0.452 | [2] 0.0206 | [3] -0.165 | [4] 0.253 | [5] -0.129

Source: the supplement of paper PMC11732987, “Enantioselective OTUD7B fragment discovery through chemoproteomics screening and high-throughput optimisation” (Communications Chemistry, 2025)
